Measurements published in ChEMBL document CHEMBL2218924, “A broad activity screen in support of a chemogenomic map for kinase signalling research and drug discovery” (Biochem J, 2013).

Columns and labels:
[1] = target: Rho-associated protein kinase 2 (Homo sapiens) (UniProt O75116); settings: at 1 µM
[2] = target: Rho-associated protein kinase 2 (Homo sapiens) (UniProt O75116); settings: at 10 µM
[3] = target: Proto-oncogene tyrosine-protein kinase receptor Ret (Homo sapiens) (UniProt P07949); settings: at 1 µM
Sequence of Proto-oncogene tyrosine-protein kinase receptor Ret (Homo sapiens) (P07949 whole entry): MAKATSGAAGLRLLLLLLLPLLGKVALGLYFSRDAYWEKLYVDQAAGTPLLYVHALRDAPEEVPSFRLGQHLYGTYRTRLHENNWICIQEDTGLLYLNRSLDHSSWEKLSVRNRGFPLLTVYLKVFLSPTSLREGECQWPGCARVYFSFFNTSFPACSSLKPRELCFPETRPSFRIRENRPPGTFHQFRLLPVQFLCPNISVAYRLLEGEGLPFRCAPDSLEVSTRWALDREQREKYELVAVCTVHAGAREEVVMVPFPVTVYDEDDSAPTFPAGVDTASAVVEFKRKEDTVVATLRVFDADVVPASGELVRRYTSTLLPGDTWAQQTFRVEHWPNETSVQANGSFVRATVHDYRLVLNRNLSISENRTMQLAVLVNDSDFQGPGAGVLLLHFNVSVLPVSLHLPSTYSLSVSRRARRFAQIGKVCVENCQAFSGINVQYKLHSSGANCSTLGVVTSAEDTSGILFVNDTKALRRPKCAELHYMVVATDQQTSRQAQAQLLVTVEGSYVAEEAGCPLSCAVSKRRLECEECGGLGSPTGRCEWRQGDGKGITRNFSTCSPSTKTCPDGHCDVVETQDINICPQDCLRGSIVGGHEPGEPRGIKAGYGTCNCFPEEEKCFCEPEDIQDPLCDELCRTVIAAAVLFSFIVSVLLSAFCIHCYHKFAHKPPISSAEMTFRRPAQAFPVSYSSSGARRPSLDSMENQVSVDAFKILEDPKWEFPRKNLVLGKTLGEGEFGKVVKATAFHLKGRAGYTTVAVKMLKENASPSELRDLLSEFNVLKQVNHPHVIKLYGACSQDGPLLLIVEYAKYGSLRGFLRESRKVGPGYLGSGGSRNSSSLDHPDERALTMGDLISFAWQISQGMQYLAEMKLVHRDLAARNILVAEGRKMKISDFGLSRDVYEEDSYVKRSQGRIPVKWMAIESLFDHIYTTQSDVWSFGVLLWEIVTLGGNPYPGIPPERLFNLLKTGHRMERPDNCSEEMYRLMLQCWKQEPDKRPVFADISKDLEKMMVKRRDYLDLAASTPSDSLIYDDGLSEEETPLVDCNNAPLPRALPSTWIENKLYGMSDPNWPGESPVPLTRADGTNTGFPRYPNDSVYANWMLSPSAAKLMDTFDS

[4] = target: Proto-oncogene tyrosine-protein kinase receptor Ret (Homo sapiens) (UniProt P07949); settings: at 10 µM
[5] = target: Macrophage-stimulating protein receptor (Homo sapiens) (UniProt Q04912); settings: at 1 µM
Sequence of Macrophage-stimulating protein receptor (Homo sapiens) (Q04912 25-304 limits assumed): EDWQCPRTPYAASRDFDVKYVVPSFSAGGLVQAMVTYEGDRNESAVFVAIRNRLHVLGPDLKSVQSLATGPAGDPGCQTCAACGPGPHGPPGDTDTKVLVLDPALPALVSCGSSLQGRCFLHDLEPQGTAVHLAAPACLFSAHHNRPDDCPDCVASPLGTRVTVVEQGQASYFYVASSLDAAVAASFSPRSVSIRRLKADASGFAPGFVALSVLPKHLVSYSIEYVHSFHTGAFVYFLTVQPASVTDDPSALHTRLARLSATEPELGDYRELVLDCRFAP
Sequence of Macrophage-stimulating protein receptor (Homo sapiens) (Q04912 310-1400 limits assumed): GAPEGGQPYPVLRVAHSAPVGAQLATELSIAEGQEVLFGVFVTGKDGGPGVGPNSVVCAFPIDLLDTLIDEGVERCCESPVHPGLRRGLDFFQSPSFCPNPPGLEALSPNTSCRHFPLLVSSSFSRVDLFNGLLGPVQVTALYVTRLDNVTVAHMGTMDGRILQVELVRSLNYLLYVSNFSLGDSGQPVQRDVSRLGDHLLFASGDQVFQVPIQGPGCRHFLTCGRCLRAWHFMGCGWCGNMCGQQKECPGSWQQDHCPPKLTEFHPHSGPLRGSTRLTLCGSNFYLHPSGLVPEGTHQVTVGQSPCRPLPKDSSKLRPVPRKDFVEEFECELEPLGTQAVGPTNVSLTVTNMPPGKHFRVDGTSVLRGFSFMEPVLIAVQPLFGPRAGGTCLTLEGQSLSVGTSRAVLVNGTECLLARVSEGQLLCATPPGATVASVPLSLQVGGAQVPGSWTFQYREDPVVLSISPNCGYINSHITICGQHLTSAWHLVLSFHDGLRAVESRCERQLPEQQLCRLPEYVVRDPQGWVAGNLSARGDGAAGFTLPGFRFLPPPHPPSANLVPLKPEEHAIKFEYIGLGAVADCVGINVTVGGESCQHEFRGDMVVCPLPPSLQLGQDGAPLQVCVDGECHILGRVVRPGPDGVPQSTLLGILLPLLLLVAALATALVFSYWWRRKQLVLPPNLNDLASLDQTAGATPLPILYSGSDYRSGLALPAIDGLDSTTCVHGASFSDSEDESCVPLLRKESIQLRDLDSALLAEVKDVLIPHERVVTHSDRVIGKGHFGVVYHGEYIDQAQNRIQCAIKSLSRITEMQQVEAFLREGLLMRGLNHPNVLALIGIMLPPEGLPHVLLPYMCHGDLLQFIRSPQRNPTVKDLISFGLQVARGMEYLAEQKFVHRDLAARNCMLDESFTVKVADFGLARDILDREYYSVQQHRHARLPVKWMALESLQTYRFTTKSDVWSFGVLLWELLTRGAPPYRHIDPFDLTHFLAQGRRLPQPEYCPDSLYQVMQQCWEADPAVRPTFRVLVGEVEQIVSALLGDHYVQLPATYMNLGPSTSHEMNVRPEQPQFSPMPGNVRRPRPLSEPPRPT

[6] = target: Macrophage-stimulating protein receptor (Homo sapiens) (UniProt Q04912); settings: at 10 µM
[7] = target: Proto-oncogene tyrosine-protein kinase ROS (Homo sapiens) (UniProt P08922); settings: at 1 µM
[8] = target: Proto-oncogene tyrosine-protein kinase ROS (Homo sapiens) (UniProt P08922); settings: at 10 µM
[9] = target: T1, Tyrosine-protein kinase receptor TYRO3 (Homo sapiens) (UniProt Q06418); settings: at 1 µM
T1 sequence (whole entry): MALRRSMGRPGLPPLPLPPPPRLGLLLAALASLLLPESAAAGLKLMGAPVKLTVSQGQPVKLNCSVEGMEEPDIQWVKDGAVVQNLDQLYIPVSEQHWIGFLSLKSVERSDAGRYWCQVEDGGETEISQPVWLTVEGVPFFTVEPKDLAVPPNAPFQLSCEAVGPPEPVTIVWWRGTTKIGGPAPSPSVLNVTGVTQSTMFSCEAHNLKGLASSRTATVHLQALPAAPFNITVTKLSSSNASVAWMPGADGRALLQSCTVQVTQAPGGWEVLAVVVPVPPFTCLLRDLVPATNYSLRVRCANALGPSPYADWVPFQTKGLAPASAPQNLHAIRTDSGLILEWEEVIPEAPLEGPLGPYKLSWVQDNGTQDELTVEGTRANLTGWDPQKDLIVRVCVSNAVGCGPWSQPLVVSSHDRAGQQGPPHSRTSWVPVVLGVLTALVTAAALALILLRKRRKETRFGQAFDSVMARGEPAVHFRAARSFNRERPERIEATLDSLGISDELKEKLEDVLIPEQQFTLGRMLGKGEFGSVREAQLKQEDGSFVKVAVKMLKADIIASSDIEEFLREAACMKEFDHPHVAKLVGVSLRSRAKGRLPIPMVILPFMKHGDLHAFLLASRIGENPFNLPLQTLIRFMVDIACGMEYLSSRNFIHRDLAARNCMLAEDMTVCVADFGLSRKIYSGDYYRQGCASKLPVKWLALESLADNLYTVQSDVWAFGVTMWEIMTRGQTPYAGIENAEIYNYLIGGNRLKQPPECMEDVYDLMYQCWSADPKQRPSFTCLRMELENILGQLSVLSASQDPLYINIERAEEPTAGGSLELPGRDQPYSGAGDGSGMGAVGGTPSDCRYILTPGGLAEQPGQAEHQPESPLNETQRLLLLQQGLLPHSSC

[10] = target: T1, Tyrosine-protein kinase receptor TYRO3 (Homo sapiens); settings: at 10 µM
[11] = target: Ribosomal protein S6 kinase alpha-1 (Homo sapiens) (UniProt Q15418); settings: at 1 µM
[12] = target: Ribosomal protein S6 kinase alpha-1 (Homo sapiens) (UniProt Q15418); settings: at 10 µM
[13] = target: Ribosomal protein S6 kinase alpha-3 (Homo sapiens) (UniProt P51812); settings: at 1 µM
Sequence of Ribosomal protein S6 kinase alpha-3 (Homo sapiens) (P51812 whole entry): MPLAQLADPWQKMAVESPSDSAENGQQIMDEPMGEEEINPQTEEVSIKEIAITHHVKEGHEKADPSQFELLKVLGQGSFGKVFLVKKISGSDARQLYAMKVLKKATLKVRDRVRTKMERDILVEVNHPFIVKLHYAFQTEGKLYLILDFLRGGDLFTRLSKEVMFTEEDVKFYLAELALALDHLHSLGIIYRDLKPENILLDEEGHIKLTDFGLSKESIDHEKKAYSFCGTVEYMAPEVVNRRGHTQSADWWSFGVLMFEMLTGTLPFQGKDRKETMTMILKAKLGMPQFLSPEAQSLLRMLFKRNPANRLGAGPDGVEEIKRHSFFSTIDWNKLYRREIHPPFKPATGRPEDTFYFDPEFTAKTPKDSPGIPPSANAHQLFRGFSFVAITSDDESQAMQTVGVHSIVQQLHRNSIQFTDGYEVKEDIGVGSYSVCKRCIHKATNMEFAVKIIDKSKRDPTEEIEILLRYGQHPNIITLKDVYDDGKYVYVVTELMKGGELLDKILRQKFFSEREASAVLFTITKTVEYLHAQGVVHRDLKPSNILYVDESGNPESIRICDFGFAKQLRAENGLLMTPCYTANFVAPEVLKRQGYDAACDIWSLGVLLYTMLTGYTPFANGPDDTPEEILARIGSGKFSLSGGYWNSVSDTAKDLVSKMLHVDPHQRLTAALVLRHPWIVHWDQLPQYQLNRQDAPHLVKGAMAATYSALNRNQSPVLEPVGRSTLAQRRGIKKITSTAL

[14] = target: Ribosomal protein S6 kinase alpha-3 (Homo sapiens) (UniProt P51812); settings: at 10 µM
[15] = target: Ribosomal protein S6 kinase alpha-2 (Homo sapiens) (UniProt Q15349); settings: at 1 µM
Sequence of Ribosomal protein S6 kinase alpha-2 (Homo sapiens) (Q15349 whole entry): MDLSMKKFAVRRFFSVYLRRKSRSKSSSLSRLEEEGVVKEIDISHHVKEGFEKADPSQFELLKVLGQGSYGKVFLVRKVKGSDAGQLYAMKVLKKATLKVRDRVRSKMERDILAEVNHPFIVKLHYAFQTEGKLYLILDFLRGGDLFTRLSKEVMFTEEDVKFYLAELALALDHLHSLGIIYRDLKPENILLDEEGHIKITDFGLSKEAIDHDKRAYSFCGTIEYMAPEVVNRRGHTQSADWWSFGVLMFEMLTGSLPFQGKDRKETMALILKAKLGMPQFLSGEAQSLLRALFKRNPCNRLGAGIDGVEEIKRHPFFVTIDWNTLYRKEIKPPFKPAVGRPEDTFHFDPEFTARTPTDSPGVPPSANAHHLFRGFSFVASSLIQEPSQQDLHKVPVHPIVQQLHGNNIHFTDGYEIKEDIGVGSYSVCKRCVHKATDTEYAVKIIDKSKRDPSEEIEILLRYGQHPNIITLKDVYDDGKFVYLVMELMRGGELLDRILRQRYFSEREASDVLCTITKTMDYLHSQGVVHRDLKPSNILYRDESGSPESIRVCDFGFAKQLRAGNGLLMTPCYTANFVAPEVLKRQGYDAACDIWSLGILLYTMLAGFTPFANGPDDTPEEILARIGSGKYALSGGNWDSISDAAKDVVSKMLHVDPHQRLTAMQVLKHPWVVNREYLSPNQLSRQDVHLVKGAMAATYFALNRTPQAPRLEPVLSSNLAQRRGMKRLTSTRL

[16] = target: Ribosomal protein S6 kinase alpha-2 (Homo sapiens) (UniProt Q15349); settings: at 10 µM
[17] = target: Ribosomal protein S6 kinase alpha-6 (Homo sapiens) (UniProt Q9UK32); settings: at 1 µM
Sequence of Ribosomal protein S6 kinase alpha-6 (Homo sapiens) (Q9UK32 whole entry): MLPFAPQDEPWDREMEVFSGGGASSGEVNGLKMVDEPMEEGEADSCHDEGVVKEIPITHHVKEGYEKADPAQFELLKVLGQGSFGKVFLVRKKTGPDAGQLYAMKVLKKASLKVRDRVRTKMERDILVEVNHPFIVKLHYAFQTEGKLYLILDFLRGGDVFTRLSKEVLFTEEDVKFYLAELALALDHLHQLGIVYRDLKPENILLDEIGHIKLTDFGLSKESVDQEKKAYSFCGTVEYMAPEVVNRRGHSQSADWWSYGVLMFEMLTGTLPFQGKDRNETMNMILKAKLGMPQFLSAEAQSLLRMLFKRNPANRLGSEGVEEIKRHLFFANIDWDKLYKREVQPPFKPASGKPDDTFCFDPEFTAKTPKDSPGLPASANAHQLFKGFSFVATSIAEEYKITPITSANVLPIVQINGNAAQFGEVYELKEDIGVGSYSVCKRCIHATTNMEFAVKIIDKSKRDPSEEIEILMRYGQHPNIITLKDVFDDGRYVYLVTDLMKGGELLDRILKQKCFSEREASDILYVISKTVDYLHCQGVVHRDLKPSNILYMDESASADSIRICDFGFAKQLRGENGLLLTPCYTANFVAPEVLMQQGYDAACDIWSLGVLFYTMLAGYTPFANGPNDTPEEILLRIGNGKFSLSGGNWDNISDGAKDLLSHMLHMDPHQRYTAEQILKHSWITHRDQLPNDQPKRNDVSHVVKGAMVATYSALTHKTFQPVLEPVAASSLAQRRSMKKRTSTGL

[18] = target: Ribosomal protein S6 kinase alpha-6 (Homo sapiens) (UniProt Q9UK32); settings: at 10 µM
[19] = target: Mitogen-activated protein kinase 14 (Homo sapiens) (UniProt Q16539); settings: at 1 µM
Sequence of Mitogen-activated protein kinase 14 (Homo sapiens) (Q16539 whole entry): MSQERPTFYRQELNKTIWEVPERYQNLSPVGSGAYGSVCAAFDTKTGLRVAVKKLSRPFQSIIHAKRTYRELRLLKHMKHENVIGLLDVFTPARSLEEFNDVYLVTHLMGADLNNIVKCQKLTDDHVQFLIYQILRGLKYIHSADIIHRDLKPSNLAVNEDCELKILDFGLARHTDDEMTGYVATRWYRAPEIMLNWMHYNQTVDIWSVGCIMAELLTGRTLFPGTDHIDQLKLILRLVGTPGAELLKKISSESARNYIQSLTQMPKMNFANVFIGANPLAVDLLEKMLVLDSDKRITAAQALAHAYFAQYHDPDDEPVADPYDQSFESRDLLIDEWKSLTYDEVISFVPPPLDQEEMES

[20] = target: Mitogen-activated protein kinase 14 (Homo sapiens) (UniProt Q16539); settings: at 10 µM

Compound | residual activity [1] [%] | residual activity [2] [%] | residual activity [3] [%] | residual activity [4] [%] | residual activity [5] [%] | residual activity [6] [%] | residual activity [7] [%] | residual activity [8] [%] | residual activity [9] [%] | residual activity [10] [%] | residual activity [11] [%] | residual activity [12] [%] | residual activity [13] [%] | residual activity [14] [%] | residual activity [15] [%] | residual activity [16] [%] | residual activity [17] [%] | residual activity [18] [%] | residual activity [19] [%] | residual activity [20] [%]
Cc1ccc(NC2=CC(=O)c3sc(C)nc3C2=O)cc1 | 87 | 90 | 109 | 97 | 79 | 81 | 101 | 88 | 98 | 101 | 104 | 78 | 117 | 123 | 101 | 102 | 72 | 111 | 97 | 93
COc1ccc(C(=O)Nc2sc3c(c2C(N)=O)CCCC3)cc1OC | 96 | 80 | 93 | 113 | 99 | 73 | 96 | 97 | 86 | 96 | 99 | 103 | 111 | 93 | 94 | 97 | 118 | 99 | 93 | 100
O=C(Nc1cccc(Nc2cc(Nc3cccc(C(F)(F)F)c3)ncn2)c1)C1CC1 | 94 | 80 | 89 | 95 | 96 | 53 | 92 | 88 | 88 | 30 | 105 | 79 | 106 | 66 | 99 | 55 | 103 | 99 | 80 | 40
N#C/C(=C(\N)Sc1ccc(N)cc1)c1ccccc1C(F)(F)F | 102 | 95 | 109 | 90 | 88 | 83 | 100 | 89 | 103 | 98 | 40 | 42 | 28 | 15 | 53 | 48 | 103 | 104 | 87 | 82
CC#CC(=O)Nc1cc2c(Nc3ccc(F)c(Cl)c3)ncnc2cn1 | 92 | 77 | 100 | 104 | 101 | 76 | 94 | 92 | 85 | 82 | 113 | 101 | 104 | 107 | 99 | 96 | 116 | 105 | 91 | 98
Nc1nc(Nc2ccc(S(N)(=O)=O)cc2)nn1C(=S)Nc1c(F)cccc1F | 0 | 1 | 2 | -1 | 7 | 2 | 70 | 16 | 14 | -1 | 4 | 3 | 0 | -1 | 0 | -1 | -2 | -2 | 88 | 53
CN(C)c1ccc(/C=C2\C(=O)Nc3ccccc32)cc1 | 112 | 38 | 66 | 32 | 91 | 92 | 106 | 103 | 100 | 99 | 66 | 34 | 47 | 16 | 74 | 25 | 91 | 40 | 102 | 106
O=C1NC(=O)c2cc(Nc3ccc(F)cc3)c(Nc3ccc(F)cc3)cc21 | 101 | 78 | 91 | 86 | 104 | 76 | 94 | 92 | 94 | 97 | 87 | 91 | 123 | 77 | 103 | 78 | 101 | 100 | 57 | 23
CC(C)n1cnc2c(NCc3ccccc3)nc(NCCCO)nc21 | 94 | 90 | 96 | 92 | 88 | 92 | 96 | 93 | 105 | 101 | 102 | 82 | 101 | 87 | 101 | 72 | 81 | 91 | 87 | 82
O=C(Nc1cccc(Nc2nccc(Nc3cccc(C(F)(F)F)c3)n2)c1)C1CC1 | 108 | 88 | 74 | 81 | 93 | 38 | 102 | 68 | 70 | 89 | 78 | 36 | 45 | 27 | 106 | 62 | 96 | 128 | 79 | 59
Oc1ccc(-c2nc(-c3ccc(F)cc3)c(-c3ccncc3)[nH]2)cc1 | 95 | 36 | 101 | 47 | 84 | 68 | 115 | 104 | 103 | 81 | 117 | 83 | 55 | 45 | 105 | 68 | 88 | 92 |  | 
O=[N+]([O-])c1ccc(-c2nc(-c3ccc(F)cc3)c(-c3ccncc3)[nH]2)cc1 | 87 | 94 | 78 | 73 | 90 | 90 | 104 | 91 | 86 | 111 | 101 | 104 | 60 | 62 | 103 | 97 | 91 | 83 | 1 | 2
O=Nc1c(-c2c(O)[nH]c3ccccc23)[nH]c2ccccc12 | 85 | 82 | 1 | 0 | 86 | 71 | 105 | 88 | 62 | 15 | 40 | 6 | 50 | 7 | 19 | 4 | 20 | 12 | 94 | 78
O=C1NC(=O)/C(=C\c2ccc3nccnc3c2)S1 | 95 | 80 | 98 | 96 | 88 | 76 | 94 | 99 | 89 | 92 | 112 | 83 | 61 | 35 | 114 | 78 | 101 | 99 | 82 | 91
